Bioassay records (PubChem)
Cruzain Triton: qHTS Assay for Promiscuous and Specific Inhibitors of Cruzain (with detergent). actives 0.43% (n = 200,000). Potency, µM, hits mostly inhibitors. purified cruzain, Z-FR-AMC fluorescence, 0.01% Triton; further: nearly all actives have a fitted effect of over 40% in size
Target sequence (P25779 123-467 limits assumed): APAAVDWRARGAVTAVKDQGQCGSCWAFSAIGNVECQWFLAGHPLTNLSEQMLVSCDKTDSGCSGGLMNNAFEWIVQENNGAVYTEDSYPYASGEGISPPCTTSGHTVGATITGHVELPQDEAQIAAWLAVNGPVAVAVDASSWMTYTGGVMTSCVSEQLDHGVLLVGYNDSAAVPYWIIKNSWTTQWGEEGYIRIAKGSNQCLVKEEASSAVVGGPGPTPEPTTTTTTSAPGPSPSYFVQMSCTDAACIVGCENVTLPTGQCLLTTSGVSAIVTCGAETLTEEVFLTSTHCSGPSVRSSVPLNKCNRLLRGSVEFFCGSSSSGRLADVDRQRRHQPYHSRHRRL
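Detergent-containing run (0.01% Triton X-100) in acetate buffer pH 5.5 with 5 mM DTT: enzyme at 1.5 nM final, 15 min compound preincubation at room temperature, then 2 uM Z-FR-AMC substrate. Activity taken as 60 s fluorescence increase at 360/450 nm.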
Cruzain inh noDet: qHTS Assay for Promiscuous and Specific Inhibitors of Cruzain (without detergent); Cruzipain (Trypanosoma cruzi), P25779; purified cruzain, Z-FR-AMC fluorescence, no detergent; Potency, µM, most hits filed as inhibitors; actives 2.3% (n = 200,000); AID 1476, 2009; further: nearly all actives have a fitted effect of over 40% in size
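Purified cruzain at 1.5 nM, pre-incubated 15 min with compound at room temperature in 100 mM sodium acetate pH 5.5, 5 mM DTT, 0.00005% Triton X-100. Reaction started with 2 uM Z-FR-AMC; AMC fluorescence increase over 60 s gives rate.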
Each line names hits and unclear results; the compound was inactive in the other large screens. Shown are actives, neighbours in structure and some others; about 2.5% of the full set was active somewhere. The call rests on the fitted dose curve; in most records, active means well fitted curve in the direction sought with a large enough effect; inconclusive means small, poorly fitted or top-dose-only effect, or another doubt; inactive means no such curve, though single readings can be large; an effect the other way counts as inactive or inconclusive.

COCCCNC(=O)c1sc2nc3n(c(=O)c2c1C)CCC3	none
Cc1ccccc1CN1C(=O)c2ccccc2Sc2ccc(C(=O)OCc3ccco3)cc21	Cruzain inh noDet inconclusive
COc1ccc(C)cc1NC(=O)c1cc2c(s1)-c1ccccc1SC2	Cruzain inh noDet 15.8µM
COC(=O)c1ccc(C2c3c(oc4ccccc4c3=O)C(=O)N2c2nc(C)c(C(=O)OC)s2)cc1 (stereo unspecified)	none
O=C(CSc1nc2c(c(=O)[nH]1)CN(Cc1ccc3c(c1)OCO3)CC2)Nc1ccc(F)cc1	none
O=C(CNC(=O)c1ccco1)NCC(=O)OC(C(=O)c1ccccc1)c1ccc(Cl)cc1 (stereo unspecified)	Cruzain Triton inconclusive
O=C(Nc1ccc2oc(-c3cccnc3)nc2c1)c1ccc(-c2ccccc2OC(F)(F)F)o1	none
Cc1nnc(SCC(=O)Nc2nc(-c3ccccc3)cs2)n1N	none
COc1ccc(-n2nc(C(=O)c3cccs3)cc(-c3nc4ccccc4[nH]3)c2=N)cc1	none
COC(=O)c1ccc(OCC2c3cc(OC)c(OC)cc3CCN2C(=O)Cc2ccccc2)cc1 (stereo unspecified)	Cruzain inh noDet inconclusive
O=C(CNC(=O)C(c1ccccc1)c1ccccc1)OCC(=O)c1cccs1	Cruzain Triton 20µM, Cruzain inh noDet 13µM
O=C(O)CC/C=C\C[C@@H]1CO[C@H](c2ccccc2Cl)O[C@@H]1c1ccccc1O	none
COc1ccc(OC)c(NC(=O)C(C)n2nc(C)c3c(C)n(-c4ccccc4)nc3c2=O)c1 (stereo unspecified)	none
COc1ccc(C2c3c(ccc4ccccc34)Oc3ncn4nc(-c5ccco5)nc4c32)cc1 (stereo unspecified)	Cruzain inh noDet inconclusive
Nc1ccc(N(c2ccccc2)c2ccc(N)cc2)cc1	Cruzain inh noDet 32µM
CCc1nnc2c3ccccc3nc(Nc3ccc(F)c(Cl)c3)n12	none
CCc1ccc(-n2c(=O)c3cccnc3n2CC(=O)Nc2cc(OC)ccc2OC)cc1	none
CC1(C)S[C@@H]2[C@H](C(=O)O)N=C(Cc3ccccc3)N2[C@H]1C(=O)O	none
COc1ccc(CCNC(=O)c2cnc3sc(N4CCC(C)CC4)nn3c2=O)cc1OC	none
Cc1ccc(CN2CCC(CNC(=O)c3cnn(-c4ccccc4)c3C3CCN(C(=O)OC(C)(C)C)CC3)CC2)cc1	none
COn1c2c(c3c4nonc4ccc31)CCCC2	none
O=C(NC(=S)Nn1cnc2c(cnn2-c2ccccc2)c1=O)c1ccc(Oc2ccccc2)cc1	Cruzain inh noDet 25µM
CN1/C(=C\C(=S)NC(=O)c2cccc(Br)c2)C(C)(C)c2ccccc21	Cruzain Triton 3.5µM, Cruzain inh noDet inconclusive
CN(C)CCNc1nc(-c2ccco2)c2c(c1C#N)CC(C)(C)OC2	none
OC[C@@H]1[C@@H](c2ccc(F)cc2)C(c2cccc(Cl)c2)=NN1c1ccccc1	Cruzain inh noDet 32µM
Cc1nnc(N/N=C/c2ccc(O)c([N+](=O)[O-])c2)[nH]c1=O	none
CNC(=O)c1cc2c(=O)n3cccc(C)c3nc2n(C(C)C)c1=N	Cruzain Triton 25.1µM, Cruzain inh noDet inconclusive
O=C(CSc1nccn1Cc1ccccc1)NCc1ccccc1Cl	none
C(=N\Nc1nc2ccccc2[nH]1)/c1c[nH]c2ccccc12	Cruzain Triton inconclusive, Cruzain inh noDet 16µM
Cc1ccc(C(=O)c2cn(CC(=O)Nc3ccc(C)cc3Cl)c3nc(C)ccc3c2=O)cc1	none
O=c1cc(CN2CCN(c3cccc(Cl)c3)CC2)c2cc(O)c(-c3ccccc3)cc2o1	Cruzain inh noDet 7.94µM
O=C(CCN1CCCCC1)c1ccc2c(c1)OCCO2	none
COc1ccc(N(Cc2nnc3n2CCCCC3)C(=O)Nc2ccc(Cl)cc2)cc1Cl	none
Cc1ccc(C(=O)c2sc3nsc(C)c3c2N)cc1	none
COc1cc(OC)c(NC(=O)c2ccc3c(c2)N(Cc2ccc(C)cc2)CCS3)cc1Cl	Cruzain inh noDet 7.94µM
O=C(NCCc1cccs1)C12CN(Cc3ccccc3)CC1C(c1cccc([N+](=O)[O-])c1)=NO2 (stereo unspecified)	Cruzain inh noDet 12.6µM
C=Cc1ccc(Cn2c(C)c(CNCc3ccc(SC)cc3)c(C(=O)O)c2C)cc1	none
CC(C)c1ccc(NC(=O)c2cc3c(s2)-c2ccccc2SC3)cc1	Cruzain inh noDet 10µM
CCOC(=O)c1c(C)c(C(=O)NCCc2ccc(OC)cc2)c(C)n1CC	none
CCCC1(c2ccccc2)NC(=O)N(CC(=O)Nc2sc(-c3ccccc3)cc2C(=O)OCC)C1=O (stereo unspecified)	Cruzain inh noDet 7.9µM
CC(=O)Nc1ccc(S(=O)(=O)N(C)c2ccccc2)cc1	none
CCOC(=O)c1ccccc1NC(=O)c1cc2c(s1)-c1c(C)cccc1OC2	none
Cc1ccc(NC(=O)c2ccc(N/N=C/c3cccc(O)c3)c([N+](=O)[O-])c2)cc1	Cruzain inh noDet 10µM
Cc1c(C)n(Cc2ccccc2)c2ccc(C(=O)NCc3ccc(OC(C)C)cc3)cc12	Cruzain inh noDet 25µM
COc1ccc(-n2ccn(CC(=O)Nc3ccc(C)cc3C)c(=O)c2=O)cc1	none
Cc1cc(C)c2c(c1)/C(=N/NC(=S)Nc1ccc(F)cc1)CCC2	Cruzain inh noDet 16µM
CCn1c(=O)c(=O)n(CC)c2cc(N3CCCCC3)c(NC(=O)c3ccccc3OC)cc21	none
O=C1CCCC2=C1C(c1cn(-c3ccccc3)nc1-c1cccs1)c1c([nH]c(=O)[nH]c1=O)N2 (stereo unspecified)	Cruzain Triton 14µM, Cruzain inh noDet 13µM
COc1ccc(/C=N/NC(=O)CCn2c3ccccc3c3ccccc32)cc1OC	Cruzain inh noDet inconclusive
Cc1ccc(O)c(C2=Nc3ccccc3N=C(c3ccco3)C2)c1	none
O=C(Nc1ccc(Br)cc1)c1nn(C23CC4CC(CC(C4)C2)C3)cc1Br	Cruzain inh noDet 25.1µM
Cc1ccc(-n2nc(C)c3c(C(=O)Nc4ccc(Br)c(C)c4)cc(C)nc32)cc1	none
C/C(=N\NC(=S)NCCc1ccccc1)c1ccc(C#N)cc1	Cruzain inh noDet 10µM
C/C(=N\NC(=S)NCCc1ccccc1)c1ccc(C)cc1	none
O=C(Nc1ccc(F)cc1)Nc1ccc(N2CCCC2)c(S(=O)(=O)Nc2ccccc2Cl)c1	Cruzain inh noDet 3.16µM
Cc1ccc(Nc2nc(Nc3ccc(C)cc3)nc(SC3=NCCS3)n2)cc1	Cruzain inh noDet 25.1µM
Cc1ccc(C2=N/C(=C\c3cccnc3)C(=O)O2)cc1	Cruzain Triton 14µM, Cruzain inh noDet 13µM
CCOC(=O)c1ccc(S(=O)(=O)NCC(c2ccc(N(C)C)cc2)c2c[nH]c3ccccc23)cc1 (stereo unspecified)	Cruzain inh noDet inconclusive
Cc1cccc(C)c1OCC(=O)N/N=C/c1cccn1C	none
O=C(/C=C/c1ccc(Cl)c([N+](=O)[O-])c1)Nc1ccc(NC(=O)c2ccco2)cc1	Cruzain inh noDet inconclusive
CCCCCCN(C(=O)CCCCCN1C(=O)NC(c2ccc(-c3ccccc3)cc2)C(C(=O)OCc2ccccc2)=C1C)C(C(=O)NCCCC)c1ccc(OCC(=O)O)c(C(=O)O)c1 (stereo unspecified)	Cruzain Triton inconclusive
Cc1cccc(C)c1N=C1NN=C(c2ccccc2F)CS1	Cruzain inh noDet inconclusive
CCOc1ccc(C(=O)/C=C/Nc2ccc(S(=O)(=O)N=C(N)N)cc2)cc1	none
COc1ccc(NS(=O)(=O)c2cc(NC(=O)c3ccco3)ccc2N2CCCC2)cc1	Cruzain inh noDet inconclusive
CCN(CC)CC(C)CNC(=O)c1cc(-c2ccc(Br)s2)nc2ccccc12 (stereo unspecified)	none
CC1Cc2ccccc2N1Cc1nc2cc(Cl)ccc2c(=O)[nH]1 (stereo unspecified)	Cruzain inh noDet 25.1µM
CC(C)NC(=O)c1cc2cc([N+](=O)[O-])ccc2s1	none
